About 83,000 compounds went through this panel and 20% of them were active in at least one assay; those are over-represented in the sample as a whole.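 Note: values are percent growth. 100 is the growth of untreated cells, values between 100 and 0 indicate rising inhibition; between -100 and 0 indicates cell death.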 Values without a mark were called inactive. Active and inactive are the calls of the source. Rule for the calls: active = growth percent below 10; inactive = the rest.

Test systems include NCI-H23 lung; NCI-H226 lung; NCI-H322M lung; HOP-62 NSCLC; NCI-H460 lung; HOP-92 NSCLC; NCI-H522 lung; A549/ATCC NSCLC; 786-0 renal; COLO 205 colon.
What all share (assay): NCI-60 one-dose screen, 48 h (100 = growth as untreated, 0 = no growth, -100 = all killed)
Common to all, as to settings: 10 µM

Take `COc1cc(/C=C/C(=O)c2ccc(F)cc2)ccc1Oc1nc(Nc2ccc(F)cc2)nc(N(C)C)n1`: the growth in the experiment on NCI-H23 lung is 66.8%; with NCI-H226 lung, 53.7%; with NCI-H322M lung, 79.1%; in the experiment on HOP-62 NSCLC, 93.5%; in the experiment on NCI-H460 lung, 69.6%; in the experiment on HOP-92 NSCLC, 65.6%. Besides, the growth in the experiment on NCI-H522 lung was 62.3%; in the experiment on A549/ATCC NSCLC it was 74.1%; in the experiment with 786-0 renal, 71%; with COLO 205 colon, 118%.

For the compound `COC1CC(Cn2cc(COc3ccc4ccc(=O)oc4c3)nn2)C(OCc2ccccc2)C(OCc2ccccc2)C1OCc1ccccc1` (stereo not given), the growth in the experiment with NCI-H23 lung is 95.1%; with NCI-H226 lung, 92.8%; with NCI-H322M lung it was 106%; in the experiment with HOP-62 NSCLC, 98.9%; in the experiment on NCI-H460 lung, 113%; in the experiment on HOP-92 NSCLC it was 80.3%. Moreover, the growth is 92.4% in the experiment with NCI-H522 lung, 92.3% in the experiment on A549/ATCC NSCLC, 102% in the experiment with 786-0 renal and 121% in the experiment with COLO 205 colon.

As to `Nc1nc(-c2ccccc2)cc(-c2cc3ccccc3nc2Cl)n1`, the growth in the experiment with NCI-H23 lung was 89.3%; with NCI-H226 lung, 78.1%; in the experiment on NCI-H322M lung, 96.7%; in the experiment on HOP-62 NSCLC, 89.4%; in the experiment on NCI-H460 lung, 81.5%; in the experiment on HOP-92 NSCLC it was 73.1%. In addition, the growth in the experiment with NCI-H522 lung is 89.4%; in the experiment with A549/ATCC NSCLC it was 91%; in the experiment on 786-0 renal it was 89.7%; with COLO 205 colon it was 110%.

Regarding `COc1ccc(N(C)c2cc(C#N)nc3ccccc23)cc1N`, the growth is 9.56% (active) in the experiment on NCI-H23 lung; 25.4% in the experiment with NCI-H226 lung; 47.9% in the experiment with NCI-H322M lung; 36.2% in the experiment with HOP-62 NSCLC; 0.907% (active) with NCI-H460 lung; 58.1% in the experiment on HOP-92 NSCLC. Besides, the growth with NCI-H522 lung was -25.9% (active); in the experiment on A549/ATCC NSCLC it was 17.8%; in the experiment with 786-0 renal, 22.6%; with COLO 205 colon, -76.8% (active).

Consider `O=C(Nc1ccc(I)cc1F)c1cc(-c2ccc(F)cc2F)ccc1O`, for which the growth in the experiment on NCI-H23 lung is -22% (active); in the experiment on NCI-H226 lung, -7.15% (active); in the experiment on NCI-H322M lung, 6.19% (active); with HOP-62 NSCLC, -10.6% (active); in the experiment with NCI-H460 lung it was 2% (active); in the experiment with HOP-92 NSCLC, -26.3% (active). The growth in the experiment on NCI-H522 lung was -9.59% (active); in the experiment with A549/ATCC NSCLC, 9.86% (active); in the experiment with 786-0 renal, 16.7%; in the experiment on COLO 205 colon it was -35.6% (active).

With `Cc1nc(Nc2nc(C)c3ccc(OCCN4CCOCC4)cc3n2)[nH]c(=O)c1C`, the growth with NCI-H23 lung was -66.6% (active); in the experiment on NCI-H226 lung, -47.2% (active); with NCI-H322M lung, -10.8% (active); in the experiment on HOP-62 NSCLC, -34.5% (active); in the experiment with NCI-H460 lung it was 2.14% (active); with HOP-92 NSCLC, 3.9% (active). The growth in the experiment on NCI-H522 lung is -52.3% (active); with A549/ATCC NSCLC, 6.61% (active); with 786-0 renal it was -25.1% (active); in the experiment with COLO 205 colon, 0.287% (active).

For the compound `COc1ccccc1NCc1ccc(CO)n1-c1ccc(C)cc1`, the growth was 94.3% with NCI-H23 lung; 81.3% with NCI-H226 lung; 100% in the experiment with NCI-H322M lung; 88.1% in the experiment on HOP-62 NSCLC; 111% in the experiment with NCI-H460 lung; 80.5% in the experiment on HOP-92 NSCLC. For the same compound, the growth with NCI-H522 lung was 93.7%; in the experiment with A549/ATCC NSCLC, 100%; in the experiment on 786-0 renal, 104%; with COLO 205 colon, 120%.

Consider `C=C[C@@]12CN3CC[C@]1(O)[C@@](C(=O)OC)(CO2)c1[nH]c2ccccc2c1C3`, for which the growth with NCI-H23 lung was 78%; with NCI-H226 lung, 83.1%; with NCI-H322M lung, 93.7%; in the experiment on HOP-62 NSCLC, 99.5%; in the experiment on NCI-H460 lung it was 87.2%; in the experiment with HOP-92 NSCLC, 54.9%. In addition, the growth with NCI-H522 lung was 22.3%; in the experiment on A549/ATCC NSCLC, 87.6%; with 786-0 renal, 84%; in the experiment on COLO 205 colon it was 33.7%.

As to `CN1CCN(c2ccc(C(=O)/C=C/c3ccc(C#N)cc3)cc2)CC1`, the growth is 76.5% in the experiment with NCI-H23 lung; 80.7% in the experiment on NCI-H226 lung; 94.2% in the experiment on NCI-H322M lung; 89.1% in the experiment on HOP-62 NSCLC; 97.1% in the experiment with NCI-H460 lung; 77.2% in the experiment with HOP-92 NSCLC. Moreover, the growth is 81.5% in the experiment with NCI-H522 lung, 76.3% in the experiment with A549/ATCC NSCLC, 73.5% in the experiment on 786-0 renal and 87.4% with COLO 205 colon.

For `Cc1nc2c(cnn2-c2ccccc2)c(=O)n1-c1ccc(NC(=O)c2ccc(F)cc2)cc1`, the growth was 50.2% in the experiment on NCI-H23 lung; 56.2% in the experiment on NCI-H226 lung; 86.1% in the experiment with NCI-H322M lung; 64.6% with HOP-62 NSCLC; 54.4% with NCI-H460 lung; 85.2% with HOP-92 NSCLC. The growth in the experiment on NCI-H522 lung was 63.9%; in the experiment with A549/ATCC NSCLC, 54.6%; with 786-0 renal, 82.5%; in the experiment with COLO 205 colon, 62.3%.

Regarding `COc1cc(/C=C/C(=O)c2ccc(S(=O)(=O)NCCNc3nc(Nc4ccc(F)cc4)nc(N(C)C)n3)cc2)cc(OC)c1OC`, the growth in the experiment on NCI-H23 lung was 13.7%; in the experiment with NCI-H226 lung, -21.6% (active); in the experiment with NCI-H322M lung it was 58.7%; with HOP-62 NSCLC it was 30.2%; in the experiment on NCI-H460 lung it was 15.8%; in the experiment on HOP-92 NSCLC it was 60.4%. Also, the growth with NCI-H522 lung was 68%; in the experiment with A549/ATCC NSCLC, 18.4%; in the experiment with 786-0 renal it was -64.2% (active); in the experiment on COLO 205 colon, -50.8% (active).

In the case of `O=C(Cn1cc(CSc2nnc3oc4ccccc4n23)nn1)Nc1ccc(Br)cc1`, the growth in the experiment with NCI-H23 lung is 62.7%; with NCI-H226 lung, 45.2%; with NCI-H322M lung it was 86.9%; in the experiment with HOP-62 NSCLC it was 38.5%; in the experiment with NCI-H460 lung it was 101%; in the experiment on HOP-92 NSCLC, 32%. Moreover, the growth is 79.5% with NCI-H522 lung, 76.5% with A549/ATCC NSCLC, 69.6% in the experiment with 786-0 renal and 103% in the experiment on COLO 205 colon.

Turning to `O=C(c1ccccc1)n1ccc(-c2cc3cc(Br)ccc3oc2=O)n1`, the growth is 19% in the experiment on NCI-H23 lung; 27.5% in the experiment on NCI-H226 lung; 31.1% in the experiment on NCI-H322M lung; 20% with HOP-62 NSCLC; 9.4% (active) in the experiment with NCI-H460 lung; 34.7% in the experiment with HOP-92 NSCLC. Also, the growth with NCI-H522 lung is 1.16% (active); in the experiment on A549/ATCC NSCLC, 33.9%; in the experiment on 786-0 renal, 16.1%; with COLO 205 colon, 11%.

Source of the values: PubChem BioAssay (NCI).
